# Screening data as filed in PubChem BioAssay.
# Many of the other results were omitted from the sample, so hits are more common in it than they were.
# HT1080NT lethal: qHTS for induction of synthetic lethality in tumor cells producing 2HG: qHTS for the HT-1080-NT fibrosarcoma cell line; HT-1080-NT fibrosarcoma viability, CellTiter-Glo ATP luminescence, 48 h; Potency, µM (doses to about 46.1 µM), for inactives: at the highest dose activity, negative = less viability, hits mostly cytotoxic; hit rate 1.6% among 360,000; AID 686970, 2013;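 note: NT is the 2HG producing partner of a matched IDH1 knockdown line; potency is the fitted concentration of half-maximal effect; 0% = DMSO-treated cells and -100% = media-only wells without cells; nearly all actives have a fitted effect of over 55% in size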
#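 Luminescent CellTiter-Glo readout after 48 hours of compound exposure at 37 degrees C defined viability of HT-1080-NT cells. Activity was normalized to DMSO wells and cell-free media wells; concentration-response curves were fitted and assigned curve classes.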
# IL-1B inflam inh: qHTS for Inhibitors of Inflammasome Signaling: IL-1-beta AlphaLISA Primary Screen; THP-1 LPS/ATP IL-1B secretion, AlphaLISA, 16 h; hits give low values; activity change, % at 57.5 µM; hit rate 4.7% among 360,000; AID 743279, 2014; in the data active = activity change below about -50%; inconclusive = mostly about -30% to -49%
#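 THP-1 cells pretreated 1 hr with compounds (up to 57.5 uM final), then stimulated with LPS (250 ng/mL final) plus ATP (1.25 mM final); secreted IL-1B measured by AlphaLISA after 16 hr, decreased signal indicating inhibition.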
# 12-LOX inh: Primary qHTS assay for inhibitors of human arachidonate 12S-lipoxygenase (ALOX12): Round 2; Polyunsaturated fatty acid lipoxygenase ALOX12 (Homo sapiens), P18054; purified 12hLO, xylenol orange hydroperoxide absorbance; Potency, µM (doses to about 108 µM), for inactives: at the top dose activity change, negative = inhibition, usual class: inhibitors; hit rate 1.1% among 580,000; note: potency is the fitted concentration of half-maximal effect
# Target sequence (P18054 whole entry, looked up): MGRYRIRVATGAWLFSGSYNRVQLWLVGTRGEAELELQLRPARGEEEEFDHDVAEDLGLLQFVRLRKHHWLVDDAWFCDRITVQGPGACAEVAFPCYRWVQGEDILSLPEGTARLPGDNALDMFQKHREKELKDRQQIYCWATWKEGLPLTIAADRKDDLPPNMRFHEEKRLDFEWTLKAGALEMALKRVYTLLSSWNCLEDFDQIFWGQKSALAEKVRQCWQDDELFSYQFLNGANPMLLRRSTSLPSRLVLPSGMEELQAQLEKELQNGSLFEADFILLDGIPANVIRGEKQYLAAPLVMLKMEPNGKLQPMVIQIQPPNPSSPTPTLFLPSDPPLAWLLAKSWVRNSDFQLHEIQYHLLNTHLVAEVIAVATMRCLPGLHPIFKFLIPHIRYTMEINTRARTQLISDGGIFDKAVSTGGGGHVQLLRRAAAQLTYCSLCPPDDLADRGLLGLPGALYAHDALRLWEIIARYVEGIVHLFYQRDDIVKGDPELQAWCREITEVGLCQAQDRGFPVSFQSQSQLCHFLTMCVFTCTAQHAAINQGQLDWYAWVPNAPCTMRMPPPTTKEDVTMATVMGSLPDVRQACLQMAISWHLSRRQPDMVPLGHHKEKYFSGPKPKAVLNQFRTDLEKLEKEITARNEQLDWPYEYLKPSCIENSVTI
#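 Hydroperoxide product was detected by ferrous iron/xylenol orange as the 573 to 405 nm absorbance ratio. Arachidonic acid at 40 uM (final) was turned over for 30 min at room temperature by 150 nM human 12hLO, pH 7.0 Hepes buffer, after 15 min compound preincubation.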
# HT1080 IDH1KD tx: qHTS for induction of synthetic lethality in tumor cells producing 2HG: qHTS for the HT-1080-IDH1KD cell line; HT-1080 IDH1 knockdown viability, ATP luminescence, 48 h; Potency, µM (doses to about 46.1 µM), inactives show top-dose activity, negative = toxicity, most hits filed as cytotoxic; hit rate 2% among 360,000; AID 686971, 2013;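 note: potency is the fitted concentration of half-maximal effect; 0% = DMSO wells and -100% = cell-free medium wells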
#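 Luminescent ATP read-out (CellTiter-Glo, 10 min at room temperature) after 48 h compound exposure at 37 °C gave viability of IDH1-knockdown HT-1080 cells. Activity was normalised to DMSO and cell-free wells, then fitted as concentration-response curves.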
# DT40 TDP1 no CPT: qHTS for Inhibitors of human tyrosyl-DNA phosphodiesterase 1 (TDP1): qHTS in cells in absence of CPT; AID 686978, 2013; Potency, µM (top dose mostly 46.2 µM), inactives show at the highest dose activity change, negative = growth inhibition, most hits filed as inhibitors; DT40 Tdp1-/- hTDP1 cells, no CPT, ATP luminescence, 48 h; hit rate 15% among 420,000; note: potency is the fitted concentration of half-maximal effect; nearly all actives have a fitted effect of over 55% in size
#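 A cellular qHTS used chicken DT40 cells lacking endogenous Tdp1 but carrying stably transfected human TDP1. Compounds were applied without camptothecin, and cell growth kinetics were judged by ATP-dependent luminescence after ≥48 hr.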
# DT40 TDP1 CPT: qHTS for Inhibitors of human tyrosyl-DNA phosphodiesterase 1 (TDP1): qHTS in cells in presence of CPT; hit rate 12% among 420,000; chicken DT40 Tdp1-/-;hTDP1 cells + 20 nM CPT, ATP luminescence, 48 h; Potency, µM (doses to about 46.2 µM), for the others: at the top dose activity change, negative = growth inhibition, usual class: inhibitors; note: potency is the fitted concentration of half-maximal effect; nearly all actives have a fitted effect of over 55% in size
#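 Chicken DT40 Tdp1-/- cells stably complemented with human TDP1 were seeded at 400 cells/well in medium containing 20 nM camptothecin, exposed to pin-transferred compounds, and grown at 37 °C for at least 48 hr. Viability was read as ATP luminescence.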
# Active calls of the source: *; ? = inconclusive; · = no result given; ! = a repeat was not active; [ ] = another dose, or the depositor's remark. Unless noted, calls come from the whole dose curve; as a rule, active = well fitted curve in the direction sought with a large enough effect; inconclusive = small, poorly fitted or top-dose-only effect, or another doubt; inactive = no such curve, though single readings can be large; an effect the other way counts as inactive or inconclusive. Unless noted, % is set by controls: 0 for no effect and ±100 for the full control effect.
SMILES,HT1080NT lethal,IL-1B inflam inh,12-LOX inh,HT1080 IDH1KD tx,DT40 TDP1 no CPT,DT40 TDP1 CPT
CCOC(=O)c1[nH]c(C)c(C(=O)Nc2ccc(Cl)cc2)c1C,5.8%,14.1,7.4%[57.4 µM],8.7%,-10.8%,8.6%
CSc1ccc(Cl)c(C(=O)Nc2cc(C)cc(C)c2)c1,·,·,-16.7%,·,·,·
O=C1NCC(c2ccccc2)C1C(=O)N/N=C/c1ccc(Cl)s1 (stereo unspecified),-3.3%,-17.9,-2.3%,0.4%,6.9%,6.5%
COc1cccc(NS(=O)(=O)c2ccc3[nH]cc(C(=O)NCCC(C)C)c(=O)c3c2)c1,11.6µM*,-16.5,13.4%,?,14.6µM*,10.3µM*
COC(=O)c1cccc(COC(=O)c2cc(C(C)=O)c[nH]2)c1,·,·,-1.5%,·,·,·
O=C(NC1CCCCC1)N[C@H]1[C@H](O)[C@@H](N2CCCCC2)[C@@H]2OC[C@H]1O2,·,·,1.5%[176 µM],·,·,·
Clc1ccc2nnnc(-c3ccccc3)c2c1,?,-99.6*,-18.0%,?,4.11µM*,3.26µM*
COc1ccccc1Cc1c(-c2ccccc2)nc2ccc(Cl)cn12,-23.1%,28.5,?,-12.7%,?,?
CCn1c2ccccc2c2cc(NC(=O)c3cccc([N+](=O)[O-])c3C)ccc21,23.1µM*,-8.5,?,13µM*,14.6µM*,?
CN(C(=O)CSc1nc2c(c(=O)[nH]1)CCCC2)c1ccccc1,·,·,-1.4%,·,-27.6%,9.2µM*
COc1ccc(Cn2ccnc2SCC(=O)NCc2ccccc2)cc1,·,·,-11.5%,·,?,16.4µM*
CCOC(=O)N1CCN(S(=O)(=O)c2ccc(C(=O)N(CCN(CC)CC)c3nc4c(C)cccc4s3)cc2)CC1,-2.6%,4.1,?,4.5%,-28.4%,?
CCCCOc1ccc(C(=O)N2CCC[C@H]2c2nc(-c3ccc(OC)cc3)no2)cc1,·,·,0.0%,·,·,·
O=C(Cc1cccc(F)c1)N1CCC2(CC1)NCCc1c2[nH]c2ccccc12,·,·,1.4%,·,·,·
Cc1cc(C(=O)CSc2nnc(N)s2)c(C)n1Cc1cccs1,-2.7%,?,18.4%,1.6%,?,?
Cc1c(C)n(CCN(C)C)c2ccc(C(=O)OCCN(C)C)cc12,?,-25.0,-18.6%,?,21.1µM*,?
O=C(NCCc1nc2ccccc2n1Cc1ccc(Cl)cc1Cl)c1ccco1,·,·,-23.3%,·,1.84µM*,1.84µM*
OCc1nc2ccccc2[nH]1,·,·,-13.0%,·,-7.8%,-1.2%
CCN(CCNC(=O)C1CCN(Cc2nc(-c3ccc(Cl)cc3)oc2C)CC1)c1ccccc1,?,-53.7*,-5.5%,?,18.4µM*,23.1µM*
Cc1ccc(-n2c(-c3ccccc3)nsc2=NC#N)cc1,·,·,·,·,?,12.6µM*
CCc1nnc(NC(=O)CSc2nnc(COc3ccccc3)n2-c2ccc(C)cc2)s1,9.1%,47.1,4.0%,3.6%,-25.6%,?
O=C(c1ccc2c(Cl)c3c(nc2c1)CCCC3)N1CCN(c2ccc(F)cc2)CC1,-0.6%,-29.7,16.0%,-8.7%,18.4µM*,20.6µM*
COc1ccc(CCNC(=O)C2CC3Cn4c(nc5cc6ccccc6cc54)C3N2C)cc1 (stereo unspecified),3.1%,-12.0,-1.7%,6.3%,20.6µM*,14.6µM*
NC(=O)C1CCN(C(=O)CCc2nc3sc4c(c3c(=O)[nH]2)CCCC4)CC1,2.8%,15.4,17.8µM*!,0.2%,-2.4%,-1.0%
CSc1ccccc1NC(=O)Nc1ccc(F)c(Cl)c1,-2.9%,?,?,0.7%,?,?
